Structures are written as SMILES. Counter-ions that a name gives are not always drawn. The full ranking holds about 1,500 compounds; the median of “Excess HSA synergy score (sum over dose matrix of excess over highest single agent)” is about 43, and the lowest 2% start at about -900. Many of the other results were omitted from the sample, so the lowest values are more common in it than they were.

The assay has as its system PEO-1. As to the kind of experiment: Excess HSA synergy score (sum over dose matrix of excess over highest single agent) (score (summed % response)); higher = less synergy / more antagonism (negative = synergy). The conditions noted are these: 72 h, read-out: viability/apoptosis luminescence (CellTiter-Glo or Caspase3-Glo / not stated per table).
[1] abbreviates: matrix design: 6x6, 5-fold dilutions (primary screen).

Take `C[C@@H](Oc1cc(-c2cnn(C3CCNCC3)c2)cnc1N)c1c(Cl)ccc(F)c1Cl` [Crizotinib] + CC[C@H](NC(=O)[C@H](C)NC)C(=O)N1C[C@@H](O)C[C@H]1Cc1c(-c2[nH]c3cc(F)ccc3c2C[C@@H]2C[C@H](O)CN2C(=O)[C@H](CC)NC(=O)[C@H](C)NC)[nH]c2cc(F)ccc12 [Birinapant]: under setting [1], the “Excess HSA synergy score” value is -219.
Still for that read-out and setting: as for `CCOC(=O)N1CCN(/[N+]([O-])=N/Oc2ccc([N+](=O)[O-])cc2C#N)CC1` + CC[C@H](NC(=O)[C@H](C)NC)C(=O)N1C[C@@H](O)C[C@H]1Cc1c(-c2[nH]c3cc(F)ccc3c2C[C@@H]2C[C@H](O)CN2C(=O)[C@H](CC)NC(=O)[C@H](C)NC)[nH]c2cc(F)ccc12 [Birinapant], the figure is 10.9; as for `O=C1NC(=O)[C@@H](c2cn3c4c(cccc24)CCC3)[C@@H]1c1c[nH]c2ccccc12` [Tivantinib] + CC[C@H](NC(=O)[C@H](C)NC)C(=O)N1C[C@@H](O)C[C@H]1Cc1c(-c2[nH]c3cc(F)ccc3c2C[C@@H]2C[C@H](O)CN2C(=O)[C@H](CC)NC(=O)[C@H](C)NC)[nH]c2cc(F)ccc12 [Birinapant], -96.6; as for `COC(=O)Nc1ccc(-c2nc(N3CCOCC3)c3cnn(C4CCN(C(=O)OC)CC4)c3n2)cc1` + CC[C@H](NC(=O)[C@H](C)NC)C(=O)N1C[C@@H](O)C[C@H]1Cc1c(-c2[nH]c3cc(F)ccc3c2C[C@@H]2C[C@H](O)CN2C(=O)[C@H](CC)NC(=O)[C@H](C)NC)[nH]c2cc(F)ccc12 [Birinapant], -64.3.
Turning to `O=C(O)c1ccccc1C(=O)Nc1ccc(-c2ccccc2)cc1` [Kartogenin] + CC[C@H](NC(=O)[C@H](C)NC)C(=O)N1C[C@@H](O)C[C@H]1Cc1c(-c2[nH]c3cc(F)ccc3c2C[C@@H]2C[C@H](O)CN2C(=O)[C@H](CC)NC(=O)[C@H](C)NC)[nH]c2cc(F)ccc12 [Birinapant], the “Excess HSA synergy score” value under setting [1] is 460.
The same measure, in the same setting: the same measure for `COc1cc(C(=O)NC2CCN(C)CC2)ccc1Nc1ncc2c(n1)N(C1CCCC1)CCC(=O)N2C(C)C` + CC[C@H](NC(=O)[C@H](C)NC)C(=O)N1C[C@@H](O)C[C@H]1Cc1c(-c2[nH]c3cc(F)ccc3c2C[C@@H]2C[C@H](O)CN2C(=O)[C@H](CC)NC(=O)[C@H](C)NC)[nH]c2cc(F)ccc12 [Birinapant]: 135.
As to `CC[C@@H]1C(=O)N(C)c2cnc(Nc3ccc(C(=O)N[C@H]4CC[C@H](N5CCN(CC6CC6)CC5)CC4)cc3OC)nc2N1C(C)C` [Volasertib] + CC[C@H](NC(=O)[C@H](C)NC)C(=O)N1C[C@@H](O)C[C@H]1Cc1c(-c2[nH]c3cc(F)ccc3c2C[C@@H]2C[C@H](O)CN2C(=O)[C@H](CC)NC(=O)[C@H](C)NC)[nH]c2cc(F)ccc12 [Birinapant], the “Excess HSA synergy score” value reads like this: under setting [1], 22.4; (matrix design: 10x10, 9-step dilutions (confirmatory)) -1030.
Consider `CC[C@@H]1C(=O)N(C)c2cnc(Nc3ccc(C(=O)NC4CCN(C)CC4)cc3OC)nc2N1C1CCCC1` + CC[C@H](NC(=O)[C@H](C)NC)C(=O)N1C[C@@H](O)C[C@H]1Cc1c(-c2[nH]c3cc(F)ccc3c2C[C@@H]2C[C@H](O)CN2C(=O)[C@H](CC)NC(=O)[C@H](C)NC)[nH]c2cc(F)ccc12 [Birinapant], for which, under setting [1], the “Excess HSA synergy score” value was -84.2.
The same measure, in the same setting: as for `COc1ccc(-n2nc(C(N)=O)c3c2C(=O)N(c2ccc(N4CCCCC4=O)cc2)CC3)cc1` [Apixaban] + CC[C@H](NC(=O)[C@H](C)NC)C(=O)N1C[C@@H](O)C[C@H]1Cc1c(-c2[nH]c3cc(F)ccc3c2C[C@@H]2C[C@H](O)CN2C(=O)[C@H](CC)NC(=O)[C@H](C)NC)[nH]c2cc(F)ccc12 [Birinapant], the figure is -103; as for `CN1CC2c3ccccc3Oc3ccc(Cl)cc3C2C1` (stereo not drawn) [Asenapine maleate] + CC[C@H](NC(=O)[C@H](C)NC)C(=O)N1C[C@@H](O)C[C@H]1Cc1c(-c2[nH]c3cc(F)ccc3c2C[C@@H]2C[C@H](O)CN2C(=O)[C@H](CC)NC(=O)[C@H](C)NC)[nH]c2cc(F)ccc12 [Birinapant], 164.
Still for that read-out and setting: as for `O=S(=O)(O)c1ccc2cc(N=Nc3cc(S(=O)(=O)O)c4cccnc4c3O)ccc2c1` + CC[C@H](NC(=O)[C@H](C)NC)C(=O)N1C[C@@H](O)C[C@H]1Cc1c(-c2[nH]c3cc(F)ccc3c2C[C@@H]2C[C@H](O)CN2C(=O)[C@H](CC)NC(=O)[C@H](C)NC)[nH]c2cc(F)ccc12 [Birinapant], the figure is 130.
For the compound `NC[C@H]1O[C@H](O[C@H]2[C@H](O)[C@@H](O[C@H]3O[C@H](CO)[C@@H](O)[C@H](N)[C@H]3O)[C@H](N)C[C@@H]2N)[C@H](O)[C@@H](O)[C@@H]1O` [Kanamycin] + CC[C@H](NC(=O)[C@H](C)NC)C(=O)N1C[C@@H](O)C[C@H]1Cc1c(-c2[nH]c3cc(F)ccc3c2C[C@@H]2C[C@H](O)CN2C(=O)[C@H](CC)NC(=O)[C@H](C)NC)[nH]c2cc(F)ccc12 [Birinapant], the “Excess HSA synergy score” value under setting [1] is -24.6.
`CCc1cccc(CC)c1NC(=O)N1Cc2[nH]nc(NC(=O)c3ccc(N4CCN(C)CC4)cc3)c2C1` + CC[C@H](NC(=O)[C@H](C)NC)C(=O)N1C[C@@H](O)C[C@H]1Cc1c(-c2[nH]c3cc(F)ccc3c2C[C@@H]2C[C@H](O)CN2C(=O)[C@H](CC)NC(=O)[C@H](C)NC)[nH]c2cc(F)ccc12 [Birinapant]: under setting [1], the “Excess HSA synergy score” value is -207.
The same measure, in the same setting: as for `O=C(O)c1ccc(-c2cc3cccnc3c(-c3ccc4nonc4c3)n2)cc1` + CC[C@H](NC(=O)[C@H](C)NC)C(=O)N1C[C@@H](O)C[C@H]1Cc1c(-c2[nH]c3cc(F)ccc3c2C[C@@H]2C[C@H](O)CN2C(=O)[C@H](CC)NC(=O)[C@H](C)NC)[nH]c2cc(F)ccc12 [Birinapant], the figure is -117; as for `CCOC(=O)N1c2ccc(C(F)(F)F)cc2[C@@H](N(Cc2cc(C(F)(F)F)cc(C(F)(F)F)c2)C(=O)OC)C[C@H]1CC` [Torcetrapib] + CC[C@H](NC(=O)[C@H](C)NC)C(=O)N1C[C@@H](O)C[C@H]1Cc1c(-c2[nH]c3cc(F)ccc3c2C[C@@H]2C[C@H](O)CN2C(=O)[C@H](CC)NC(=O)[C@H](C)NC)[nH]c2cc(F)ccc12 [Birinapant], -42.4.
Same read-out and setting: the same measure for `Nc1nc(=O)c2c([nH]1)NCC(CNc1ccc(C(=O)N[C@@H](CCC(=O)O)C(=O)O)cc1)N2C=O` (stereo partly drawn) [Calcium folinate] + CC[C@H](NC(=O)[C@H](C)NC)C(=O)N1C[C@@H](O)C[C@H]1Cc1c(-c2[nH]c3cc(F)ccc3c2C[C@@H]2C[C@H](O)CN2C(=O)[C@H](CC)NC(=O)[C@H](C)NC)[nH]c2cc(F)ccc12 [Birinapant]: 148; for `CN(C)/[N+]([O-])=N/Oc1cc(ON[N+](=O)N2CCN(C(=O)c3cc(Cc4n[nH]c(=O)c5ccccc45)ccc3F)CC2)c([N+](=O)[O-])cc1[N+](=O)[O-]` + CC[C@H](NC(=O)[C@H](C)NC)C(=O)N1C[C@@H](O)C[C@H]1Cc1c(-c2[nH]c3cc(F)ccc3c2C[C@@H]2C[C@H](O)CN2C(=O)[C@H](CC)NC(=O)[C@H](C)NC)[nH]c2cc(F)ccc12 [Birinapant]: 162.

For the origin of these results see the supplement of paper PMC7765376.
